Experimental data taken from paper PMC11995724, “Antibiotic target discovery by integrated phenotypic and activity-based profiling of electrophilic fragments” (Cell chemical biology, 2025).
The whole screen tested about 3,200 compounds, of which about 110 (3.4%) showed an effect of 50% or more. The entries come from a sample that favours strong results as a whole.

System: T1, V. cholerae SAD30
T1 construct: SAD30
Parameters: species or system S. aureus MSSA476 (TSB) or V. cholerae SAD30 (LB); 384-well bacterial growth screen at 25 uM, OD600 relative to DMSO control
Conditions: relative growth, OD600, LB; 25 µM; inhibitor

| Structure (SMILES) | % of control remaining [%] |
| --- | --- |
| Cc1ccc(NC(=O)C(C)Cl)cc1S(=O)(=O)N1CCOCC1 (stereo not drawn) [5-D22, 2-chloro-N-[4-methyl-3-(morpholine-4-sulfonyl)phenyl]propanamide] | 107.429 |
| C=CC(=O)NCc1c(Cl)c(C(F)(F)F)nn1C [2-J07, N-{[4-chloro-1-methyl-3-(trifluoromethyl)-1H-pyrazol-5-yl]methyl}prop-2-enamide] | 87.88 |
| O=C(CCl)Cc1cccc(Cl)c1 [10-E17, 1-chloro-3-(3-chlorophenyl)propan-2-one] | 7.481 |
| COc1cccc(NC(=O)C(C#N)=Cc2ccc(O)cc2)c1 [8-O17, 2-cyano-3-(4-hydroxyphenyl)-N-(3-methoxyphenyl)prop-2-enamide] | 71.584 |
| CC(C)NC(=O)C(C#N)=Cc1ccc(C(F)(F)F)cc1 [8-L13, 2-cyano-N-(propan-2-yl)-3-[4-(trifluoromethyl)phenyl]prop-2-enamide] | 68.3209 |
| O=C(CCl)Cc1c(F)cccc1Cl [10-D20, 1-chloro-3-(2-chloro-6-fluorophenyl)propan-2-one] | 36.1582 |
| C=CC(=O)Nc1sc2c(c1C(N)=O)CCCCC2 [1-F21, 2-(prop-2-enamido)-4H,5H,6H,7H,8H-cyclohepta[b]thiophene-3-carboxamide] | 88.1913 |
| O=C(CCl)c1ccoc1 [10-O09, 2-chloro-1-(furan-3-yl)ethan-1-one] | 123.281 |
| C=CC(=O)N1CCC(C(=O)N2CCN(c3ccnc(C)n3)CC2)CC1 [2-L06, 1-{4-[4-(2-methylpyrimidin-4-yl)piperazine-1-carbonyl]piperidin-1-yl}prop-2-en-1-one] | 88.9607 |
| N#CC(=Cc1cccc(O)c1)C(=O)Nc1ccc(N2CCOCC2)cc1 [8-I14, 2-cyano-3-(3-hydroxyphenyl)-N-[4-(morpholin-4-yl)phenyl]prop-2-enamide] | 71.0401 |
| O=C1C=CC(=O)N1c1ccc(Oc2ccccc2)cc1 [10-F17, 1-(4-phenoxyphenyl)-2,5-dihydro-1H-pyrrole-2,5-dione] | 26.1835 |
| Cc1ccc(N2C(=O)C=CC2=O)c(C)c1 [10-N07, 1-(2,4-dimethylphenyl)-2,5-dihydro-1H-pyrrole-2,5-dione] | 22.5989 |
| O=C(CCl)Nc1nc2c(s1)CCc1ccccc1-2 [6-D03, 2-chloro-N-{4H,5H-naphtho[1,2-d][1,3]thiazol-2-yl}acetamide] | 105.868 |
| CC(=O)N(C)Cc1ccc(C(=O)CCl)cc1 [10-H04, N-{[4-(2-chloroacetyl)phenyl]methyl}-N-methylacetamide] | 100.682 |
| CC(Cl)C(=O)NCCc1ccc(F)cc1 (stereo not drawn) [6-F06, 2-chloro-N-[2-(4-fluorophenyl)ethyl]propanamide] | 86.757 |
| O=C(CCl)NCCc1cccc(Cl)c1 [5-O05, 2-chloro-N-[2-(3-chlorophenyl)ethyl]acetamide] | 115.33 |
| C=CC(=O)N1CCC(NC(C)=O)(c2noc(C)n2)C1 (stereo not drawn) [2-G16, N-[3-(5-methyl-1,2,4-oxadiazol-3-yl)-1-(prop-2-enoyl)pyrrolidin-3-yl]acetamide] | 100.077 |
| Cc1cc(C(=O)CCl)c(F)cc1F [10-O03, 2-chloro-1-(2,4-difluoro-5-methylphenyl)ethan-1-one] | 34.9114 |

| Structure (SMILES) | % of control remaining [%] |
| --- | --- |
| Cc1cc(C(=O)CCl)c(C)[nH]1 [10-J08, 2-chloro-1-(2,5-dimethyl-1H-pyrrol-3-yl)ethan-1-one] | 99.1233 |
| CC(Cl)C(=O)NCc1ccon1 (stereo not drawn) [7-I13, 2-chloro-N-[(1,2-oxazol-3-yl)methyl]propanamide] | 79.9604 |
| CCN(c1ccc(C(=O)CCl)cc1)S(C)(=O)=O [10-F04, N-[4-(2-chloroacetyl)phenyl]-N-ethylmethanesulfonamide] | 100.994 |
| O=C(NC1CC1)C1(C(=O)N2CCSSCC2)CCC1 [10-B21, N-cyclopropyl-1-(1,2,5-dithiazepane-5-carbonyl)cyclobutane-1-carboxamide] | 104.89 |
| Cl.O=C(CCl)Nc1ccccn1 [5-B14, 2-chloro-N-(pyridin-2-yl)acetamide hydrochloride] | 98.0141 |
| CCc1ccc(C(=O)CCl)cc1 [10-F18, 2-chloro-1-(4-ethylphenyl)ethan-1-one] | 26.1835 |
| CC(Cl)C(=O)N(C)CCn1c(=O)oc2ccccc21 (stereo not drawn) [7-H15, 2-chloro-N-methyl-N-[2-(2-oxo-2,3-dihydro-1,3-benzoxazol-3-yl)ethyl]propanamide] | 82.4715 |
| CCS(=O)(=O)N1CCc2cc(C(=O)CCl)ccc21 [10-E18, 2-chloro-1-[1-(ethanesulfonyl)-2,3-dihydro-1H-indol-5-yl]ethan-1-one] | 27.8979 |
| COc1ccc([N+](=O)[O-])cc1N1C(=O)C=CC1=O [10-P13, 1-(2-methoxy-5-nitrophenyl)-2,5-dihydro-1H-pyrrole-2,5-dione] | 32.7294 |
| CC(Cl)C(=O)Nc1ccccc1[N+](=O)[O-] (stereo not drawn) [4-G18, 2-chloro-N-(2-nitrophenyl)propanamide] | 96.0966 |
| C=CC(=O)N(CCC(N)=O)C1CCOc2ccccc21 (stereo not drawn) [3-F13, N-(2-carbamoylethyl)-N-(3,4-dihydro-2H-1-benzopyran-4-yl)prop-2-enamide] | 92.0897 |
| Cc1cc(NC(=O)CN(C)C(=O)C(C)Cl)no1 (stereo not drawn) [7-M19, 2-chloro-N-methyl-N-{[(5-methyl-1,2-oxazol-3-yl)carbamoyl]methyl}propanamide] | 81.8107 |
| N#CC(=Cc1ccc([N+](=O)[O-])cc1)C(=O)Nc1ccc(Cl)cc1 [8-O11, N-(4-chlorophenyl)-2-cyano-3-(4-nitrophenyl)prop-2-enamide] | 68.7288 |
| CC(Cl)C(=O)c1ccc(NS(C)(=O)=O)cc1 (stereo not drawn) [10-A08, N-[4-(2-chloropropanoyl)phenyl]methanesulfonamide] | 98.4999 |
| C=CC(=O)N1CCC(C(=O)Oc2ccc(NC(C)=O)cc2)CC1 [3-M16, 4-acetamidophenyl 1-(prop-2-enoyl)piperidine-4-carboxylate] | 96.1478 |
| C=CC(=O)Nc1cnn(C2CCCC2)c1 [3-O21, N-(1-cyclopentyl-1H-pyrazol-4-yl)prop-2-enamide] | 106.734 |
| CC(=O)NCCc1cc(C(=O)CCl)ccc1F [10-O05, N-{2-[5-(2-chloroacetyl)-2-fluorophenyl]ethyl}acetamide] | 118.138 |
| CC(Cl)C(=O)N(C)CCOc1ccc(Cl)cc1 (stereo not drawn) [6-C12, 2-chloro-N-[2-(4-chlorophenoxy)ethyl]-N-methylpropanamide] | 74.0165 |
